# Measured values from PubChem BioAssay (NCI).
# Compounds without any hit were thinned out: in the full panel of roughly 83,000, 20% have a hit.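 Note: values are percent growth. 100 is the growth of untreated cells, values between 100 and 0 indicate rising inhibition; between -100 and 0 indicates cell death.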 Active and inactive are the calls of the source. How the source made its calls: active means growth percent below 10; inactive means the rest.
# Tested on: MCF7 breast
# Test: NCI-60 one-dose screen, 48 h (100 = growth as untreated, 0 = no growth, -100 = all killed)
# Conditions: 10 µM
row,SMILES,growth
1,Nc1ccc(Sc2ccc3c4c2cccc4c(=O)n2c4ccccc4nc32)cc1,23.6% (inactive)
2,O=C(c1ccccc1)C(Sc1ccccc1)c1ccccc1 (stereo unspecified),94% (inactive)
3,O=NN(CCCl)C(=O)Nc1ccc(NC(=O)N(CCCl)N=O)cc1,86.4% (inactive)
4,Nc1nc(SCC#CCCl)c2[nH]cnc2n1,34.6% (inactive)
5,NC(=O)C12C(=O)NC(=O)C1(C(=O)O)C21CCCC1 (stereo unspecified),96.3% (inactive)
6,C=C[C@]1(C)C=C2C(=O)[C@@]3(O)OC(=O)[C@@]4(CCCC(C)(C)[C@H]34)[C@@]2(O)CC1,0.55% (active)
7,CCCn1c(=O)c2c(nc(-c3cccc(OCCCCl)c3)n2C)n(CCC)c1=O,84.6% (inactive)
8,CCCCCCCC/C=C/CCCCCCCCC1=NCCN1CCO,71.2% (inactive)
9,COc1ccc(CSc2nc3cc(OC)c(OC)cc3c(=O)n2-c2ccc(OC)cc2OC)cc1,83.1% (inactive)
10,Cc1ccccc1C1=N[C@@H](Cc2ccccc2)C(=O)c2c(nc3ccccn23)N1,84.9% (inactive)
11,COc1ccc(-c2ccccc2)cc1C(=O)c1ccc(-c2ccccc2)cc1,50.6% (inactive)
12,C/C=C\COc1cc(C)c(Cl)cc1Cl,98.4% (inactive)
13,CC(C)C[C@H](NC(=O)CCn1ccc2ccccc2c1=O)B(O)O,33.9% (inactive)
14,COc1ccc(-c2[nH]ncc2/C=C/c2cc(C(F)(F)F)[nH]c(=O)n2)cc1,91.2% (inactive)
15,c1ccc(COCC[P+](c2ccccc2)(c2ccccc2)c2ccccc2)cc1,4.89% (active)
16,CC(=O)Oc1c(C)c(C)c2c(c1C)CCC(C)(CC(=O)OCCCCCCCCCCC[P+](c1ccccc1)(c1ccccc1)c1ccccc1)O2 (stereo unspecified),-87.2% (active)
